In assay [1] the target is T1, Muscle, skeletal receptor tyrosine-protein kinase (Homo sapiens) (UniProt O15146).
T1 sequence (whole entry): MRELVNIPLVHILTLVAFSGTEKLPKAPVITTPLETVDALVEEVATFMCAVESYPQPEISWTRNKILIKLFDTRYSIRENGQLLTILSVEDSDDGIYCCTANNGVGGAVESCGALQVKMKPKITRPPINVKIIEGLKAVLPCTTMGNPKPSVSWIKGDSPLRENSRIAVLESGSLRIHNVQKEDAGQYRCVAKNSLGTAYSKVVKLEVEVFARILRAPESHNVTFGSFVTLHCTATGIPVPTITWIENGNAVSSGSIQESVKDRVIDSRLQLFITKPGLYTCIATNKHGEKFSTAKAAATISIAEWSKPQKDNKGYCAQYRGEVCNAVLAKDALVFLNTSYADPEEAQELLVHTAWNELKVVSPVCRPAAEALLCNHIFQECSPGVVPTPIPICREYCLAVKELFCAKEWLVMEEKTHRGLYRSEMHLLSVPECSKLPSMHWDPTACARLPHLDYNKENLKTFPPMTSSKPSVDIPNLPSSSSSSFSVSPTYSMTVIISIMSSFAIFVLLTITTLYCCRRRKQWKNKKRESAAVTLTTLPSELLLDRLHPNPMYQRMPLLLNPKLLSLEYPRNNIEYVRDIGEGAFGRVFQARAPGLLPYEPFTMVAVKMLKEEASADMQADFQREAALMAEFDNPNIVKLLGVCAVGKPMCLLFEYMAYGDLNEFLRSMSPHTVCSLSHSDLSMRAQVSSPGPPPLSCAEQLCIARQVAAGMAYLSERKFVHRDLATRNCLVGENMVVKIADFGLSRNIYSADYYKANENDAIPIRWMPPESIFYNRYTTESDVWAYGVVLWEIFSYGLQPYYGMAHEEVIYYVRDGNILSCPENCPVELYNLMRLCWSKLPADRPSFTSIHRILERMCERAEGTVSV
To be noted: at 1 µM.

Assay [2] addresses T1, Muscle, skeletal receptor tyrosine-protein kinase (Homo sapiens). The settings on record: at 10 µM.
The target of assay [3] is T2, Serine/threonine-protein kinase Nek11 (Homo sapiens) (UniProt Q8NG66).
T2 sequence (whole entry): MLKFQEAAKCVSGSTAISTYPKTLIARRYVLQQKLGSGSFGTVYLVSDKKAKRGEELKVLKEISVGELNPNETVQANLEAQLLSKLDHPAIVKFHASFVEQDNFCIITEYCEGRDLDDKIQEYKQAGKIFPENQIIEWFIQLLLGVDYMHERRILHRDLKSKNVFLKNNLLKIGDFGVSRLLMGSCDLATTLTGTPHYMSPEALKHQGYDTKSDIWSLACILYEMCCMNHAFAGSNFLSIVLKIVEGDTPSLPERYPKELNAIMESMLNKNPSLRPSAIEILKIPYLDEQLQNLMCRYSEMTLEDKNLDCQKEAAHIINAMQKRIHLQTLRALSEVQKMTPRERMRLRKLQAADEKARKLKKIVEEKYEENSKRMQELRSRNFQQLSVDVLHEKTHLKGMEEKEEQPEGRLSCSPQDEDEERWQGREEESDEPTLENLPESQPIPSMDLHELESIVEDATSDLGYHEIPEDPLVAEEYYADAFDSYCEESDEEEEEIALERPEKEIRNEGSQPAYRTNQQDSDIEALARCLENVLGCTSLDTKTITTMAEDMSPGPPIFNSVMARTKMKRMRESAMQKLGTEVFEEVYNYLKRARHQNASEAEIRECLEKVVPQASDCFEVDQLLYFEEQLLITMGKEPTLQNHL
To be noted: at 1 µM.

The target of assay [4] is T2, Serine/threonine-protein kinase Nek11 (Homo sapiens). To be noted: at 10 µM.
Assay [5] addresses T3, Serine/threonine-protein kinase Nek2 (Homo sapiens) (UniProt P51955).
T3 sequence (whole entry): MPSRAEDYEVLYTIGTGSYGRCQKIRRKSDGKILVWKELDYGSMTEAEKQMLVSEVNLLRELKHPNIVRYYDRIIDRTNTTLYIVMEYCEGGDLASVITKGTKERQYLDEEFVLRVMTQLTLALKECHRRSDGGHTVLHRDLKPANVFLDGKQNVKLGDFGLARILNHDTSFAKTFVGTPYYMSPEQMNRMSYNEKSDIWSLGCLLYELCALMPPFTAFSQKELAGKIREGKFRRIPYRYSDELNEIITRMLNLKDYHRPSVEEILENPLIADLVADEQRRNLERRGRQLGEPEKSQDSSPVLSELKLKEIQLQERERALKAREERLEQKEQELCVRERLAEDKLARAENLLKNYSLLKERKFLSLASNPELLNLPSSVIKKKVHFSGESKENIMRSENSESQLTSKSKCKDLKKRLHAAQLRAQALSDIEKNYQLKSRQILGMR
To be noted: at 1 µM.

In assay [6] the target is T3, Serine/threonine-protein kinase Nek2 (Homo sapiens). The settings on record: at 10 µM.
The target in assay [7] is T4, Serine/threonine-protein kinase Nek3 (Homo sapiens) (UniProt P51956).
T4 sequence (whole entry): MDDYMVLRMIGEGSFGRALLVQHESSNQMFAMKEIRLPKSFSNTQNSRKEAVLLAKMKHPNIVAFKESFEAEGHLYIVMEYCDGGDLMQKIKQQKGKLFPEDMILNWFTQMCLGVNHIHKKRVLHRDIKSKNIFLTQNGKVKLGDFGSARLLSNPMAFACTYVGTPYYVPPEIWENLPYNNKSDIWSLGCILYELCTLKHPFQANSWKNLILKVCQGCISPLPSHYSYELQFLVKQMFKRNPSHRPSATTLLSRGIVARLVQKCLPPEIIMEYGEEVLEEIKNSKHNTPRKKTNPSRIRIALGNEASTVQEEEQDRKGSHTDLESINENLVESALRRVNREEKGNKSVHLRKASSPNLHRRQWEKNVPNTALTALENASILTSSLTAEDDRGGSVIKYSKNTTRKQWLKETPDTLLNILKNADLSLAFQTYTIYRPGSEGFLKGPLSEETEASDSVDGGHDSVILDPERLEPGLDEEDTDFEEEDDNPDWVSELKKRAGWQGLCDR
To be noted: at 1 µM.

Assay [8] concerns the target T4, Serine/threonine-protein kinase Nek3 (Homo sapiens). The settings on record: at 10 µM.
The target in assay [9] is Serine/threonine-protein kinase tousled-like 2 (Homo sapiens) (UniProt Q86UE8). The settings on record: at 1 µM.
For assay [10] the target is unchanged. The settings on record: at 10 µM.
For assay [11], the target named is T5, Testis-specific serine/threonine-protein kinase 1 (Homo sapiens) (UniProt Q9BXA7).
T5 sequence (whole entry): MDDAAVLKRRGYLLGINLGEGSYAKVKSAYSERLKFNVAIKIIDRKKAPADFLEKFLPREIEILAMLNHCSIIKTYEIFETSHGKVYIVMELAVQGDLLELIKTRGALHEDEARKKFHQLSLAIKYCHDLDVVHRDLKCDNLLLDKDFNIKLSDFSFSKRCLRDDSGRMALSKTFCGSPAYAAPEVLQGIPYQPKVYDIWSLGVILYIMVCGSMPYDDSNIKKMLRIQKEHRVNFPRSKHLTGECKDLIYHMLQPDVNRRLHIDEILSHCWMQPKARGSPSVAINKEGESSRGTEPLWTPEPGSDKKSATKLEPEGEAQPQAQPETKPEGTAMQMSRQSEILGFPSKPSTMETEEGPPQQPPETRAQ
To be noted: at 1 µM.

Assay [12] deals with T5, Testis-specific serine/threonine-protein kinase 1 (Homo sapiens). To be noted: at 10 µM.
The target of assay [13] is T6, Testis-specific serine/threonine-protein kinase 2 (Homo sapiens) (UniProt Q96PF2).
T6 sequence (whole entry): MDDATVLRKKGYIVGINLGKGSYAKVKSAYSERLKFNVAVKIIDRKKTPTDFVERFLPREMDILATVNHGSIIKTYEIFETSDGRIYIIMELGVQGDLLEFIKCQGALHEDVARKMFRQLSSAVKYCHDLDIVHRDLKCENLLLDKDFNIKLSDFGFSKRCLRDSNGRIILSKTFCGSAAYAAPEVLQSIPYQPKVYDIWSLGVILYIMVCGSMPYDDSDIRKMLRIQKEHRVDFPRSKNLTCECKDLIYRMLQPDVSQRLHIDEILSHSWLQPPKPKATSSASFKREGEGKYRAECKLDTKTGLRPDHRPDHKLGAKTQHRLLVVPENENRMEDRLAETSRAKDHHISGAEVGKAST
To be noted: at 10 µM.

Assay [14] concerns the target T7, Tyrosine-protein kinase Tec (Homo sapiens) (UniProt P42680).
T7 sequence (whole entry): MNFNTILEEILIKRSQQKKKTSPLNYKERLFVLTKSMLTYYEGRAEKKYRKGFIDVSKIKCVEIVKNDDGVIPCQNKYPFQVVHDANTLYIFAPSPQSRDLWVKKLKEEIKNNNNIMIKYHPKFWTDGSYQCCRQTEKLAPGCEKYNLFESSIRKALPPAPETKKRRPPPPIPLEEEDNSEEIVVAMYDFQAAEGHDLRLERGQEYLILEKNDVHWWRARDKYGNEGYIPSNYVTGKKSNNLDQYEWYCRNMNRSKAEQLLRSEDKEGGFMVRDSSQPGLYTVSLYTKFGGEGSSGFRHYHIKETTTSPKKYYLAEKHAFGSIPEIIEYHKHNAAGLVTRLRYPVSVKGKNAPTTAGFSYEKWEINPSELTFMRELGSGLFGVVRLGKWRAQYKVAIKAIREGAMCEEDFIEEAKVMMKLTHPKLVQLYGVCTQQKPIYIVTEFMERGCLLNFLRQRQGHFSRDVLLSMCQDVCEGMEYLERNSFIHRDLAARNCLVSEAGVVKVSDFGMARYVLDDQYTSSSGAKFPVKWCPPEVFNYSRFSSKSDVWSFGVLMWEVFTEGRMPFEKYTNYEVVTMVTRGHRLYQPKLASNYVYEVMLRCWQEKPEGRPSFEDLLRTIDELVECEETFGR
The settings on record: at 1 µM.

For assay [15], the target named is T7, Tyrosine-protein kinase Tec (Homo sapiens). The settings on record: at 10 µM.
Assay [16] deals with Angiopoietin-1 receptor (Homo sapiens) (UniProt Q02763). To be noted: at 1 µM.
Assay [17] has the same target. To be noted: at 10 µM.
Assay [18] addresses High affinity nerve growth factor receptor (Homo sapiens) (UniProt P04629). To be noted: at 1 µM.
The target is the same in assay [19]. To be noted: at 10 µM.
The target in assay [20] is BDNF/NT-3 growth factors receptor (Homo sapiens) (UniProt Q16620). The settings on record: at 1 µM.

The structures appear in SMILES notation.

Chain of Serine/threonine-protein kinase tousled-like 2 (Homo sapiens) (Q86UE8 whole entry, looked up): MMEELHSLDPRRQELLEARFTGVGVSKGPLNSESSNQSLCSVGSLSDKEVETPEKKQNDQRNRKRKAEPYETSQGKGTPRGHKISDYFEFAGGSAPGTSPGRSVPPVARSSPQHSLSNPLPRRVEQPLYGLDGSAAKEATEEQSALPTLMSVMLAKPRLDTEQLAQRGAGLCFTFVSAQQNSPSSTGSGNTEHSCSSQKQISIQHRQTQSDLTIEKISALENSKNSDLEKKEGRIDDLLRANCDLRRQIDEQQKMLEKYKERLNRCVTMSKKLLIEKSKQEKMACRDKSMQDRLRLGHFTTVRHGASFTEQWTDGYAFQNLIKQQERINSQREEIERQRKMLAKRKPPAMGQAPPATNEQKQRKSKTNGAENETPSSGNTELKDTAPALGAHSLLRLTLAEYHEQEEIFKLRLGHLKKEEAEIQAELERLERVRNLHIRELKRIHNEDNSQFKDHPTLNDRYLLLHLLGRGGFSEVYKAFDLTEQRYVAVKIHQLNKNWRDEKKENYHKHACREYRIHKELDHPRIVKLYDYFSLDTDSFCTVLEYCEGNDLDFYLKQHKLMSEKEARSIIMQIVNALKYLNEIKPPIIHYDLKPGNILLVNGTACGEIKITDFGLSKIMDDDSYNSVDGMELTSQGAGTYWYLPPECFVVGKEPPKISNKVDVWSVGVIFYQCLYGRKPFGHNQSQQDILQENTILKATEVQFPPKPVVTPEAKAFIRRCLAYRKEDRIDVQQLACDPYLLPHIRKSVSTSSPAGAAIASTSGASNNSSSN
Chain of High affinity nerve growth factor receptor (Homo sapiens) (P04629 33-796 limits assumed): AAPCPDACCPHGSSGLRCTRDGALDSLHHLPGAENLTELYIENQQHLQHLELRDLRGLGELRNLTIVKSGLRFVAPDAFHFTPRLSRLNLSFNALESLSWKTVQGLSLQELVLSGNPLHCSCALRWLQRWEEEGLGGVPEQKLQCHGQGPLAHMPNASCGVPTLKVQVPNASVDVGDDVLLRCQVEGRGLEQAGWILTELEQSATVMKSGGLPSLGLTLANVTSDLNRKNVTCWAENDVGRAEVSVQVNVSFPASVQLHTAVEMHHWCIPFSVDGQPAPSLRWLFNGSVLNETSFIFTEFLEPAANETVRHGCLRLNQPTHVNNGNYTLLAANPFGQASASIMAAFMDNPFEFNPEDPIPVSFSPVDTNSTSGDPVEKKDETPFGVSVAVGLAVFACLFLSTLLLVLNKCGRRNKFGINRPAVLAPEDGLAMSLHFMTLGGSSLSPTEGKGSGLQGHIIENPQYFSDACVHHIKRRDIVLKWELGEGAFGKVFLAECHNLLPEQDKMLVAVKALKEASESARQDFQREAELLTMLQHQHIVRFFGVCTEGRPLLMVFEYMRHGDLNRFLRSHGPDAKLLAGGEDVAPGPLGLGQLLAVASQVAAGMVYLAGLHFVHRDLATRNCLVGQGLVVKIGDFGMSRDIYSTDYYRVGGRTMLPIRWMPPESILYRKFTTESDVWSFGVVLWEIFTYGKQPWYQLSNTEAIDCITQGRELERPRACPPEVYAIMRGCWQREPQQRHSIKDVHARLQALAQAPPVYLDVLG
Chain of Angiopoietin-1 receptor (Homo sapiens) (Q02763 whole entry): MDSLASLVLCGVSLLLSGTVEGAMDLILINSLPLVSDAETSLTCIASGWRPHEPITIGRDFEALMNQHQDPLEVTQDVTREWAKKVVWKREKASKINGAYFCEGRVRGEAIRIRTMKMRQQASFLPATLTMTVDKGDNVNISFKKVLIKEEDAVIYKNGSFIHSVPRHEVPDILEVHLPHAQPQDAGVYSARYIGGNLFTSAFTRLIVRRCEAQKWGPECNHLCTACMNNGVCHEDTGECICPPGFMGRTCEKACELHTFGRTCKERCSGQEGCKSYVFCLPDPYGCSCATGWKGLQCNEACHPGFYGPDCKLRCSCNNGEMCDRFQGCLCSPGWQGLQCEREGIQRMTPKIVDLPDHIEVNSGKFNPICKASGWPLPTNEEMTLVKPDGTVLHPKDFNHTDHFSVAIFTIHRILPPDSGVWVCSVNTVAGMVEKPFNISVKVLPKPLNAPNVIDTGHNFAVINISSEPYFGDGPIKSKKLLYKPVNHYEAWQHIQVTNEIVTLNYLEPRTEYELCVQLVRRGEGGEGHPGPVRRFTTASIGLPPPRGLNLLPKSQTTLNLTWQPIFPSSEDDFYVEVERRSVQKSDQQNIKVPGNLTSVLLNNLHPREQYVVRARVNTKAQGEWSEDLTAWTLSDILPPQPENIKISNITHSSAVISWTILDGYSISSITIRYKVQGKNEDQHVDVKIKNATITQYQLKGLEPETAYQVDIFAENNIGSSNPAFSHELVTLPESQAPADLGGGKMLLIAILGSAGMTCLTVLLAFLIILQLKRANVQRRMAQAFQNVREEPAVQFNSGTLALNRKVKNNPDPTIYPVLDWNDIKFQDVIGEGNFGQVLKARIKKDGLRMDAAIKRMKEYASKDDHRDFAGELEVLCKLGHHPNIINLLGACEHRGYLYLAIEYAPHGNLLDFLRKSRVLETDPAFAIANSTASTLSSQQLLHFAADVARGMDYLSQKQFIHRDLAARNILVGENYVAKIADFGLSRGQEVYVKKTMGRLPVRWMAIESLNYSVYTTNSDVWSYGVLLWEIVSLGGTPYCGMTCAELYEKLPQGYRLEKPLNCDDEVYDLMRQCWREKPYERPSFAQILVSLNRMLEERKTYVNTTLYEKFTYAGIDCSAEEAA
Chain of BDNF/NT-3 growth factors receptor (Homo sapiens) (Q16620 32-822 limits assumed): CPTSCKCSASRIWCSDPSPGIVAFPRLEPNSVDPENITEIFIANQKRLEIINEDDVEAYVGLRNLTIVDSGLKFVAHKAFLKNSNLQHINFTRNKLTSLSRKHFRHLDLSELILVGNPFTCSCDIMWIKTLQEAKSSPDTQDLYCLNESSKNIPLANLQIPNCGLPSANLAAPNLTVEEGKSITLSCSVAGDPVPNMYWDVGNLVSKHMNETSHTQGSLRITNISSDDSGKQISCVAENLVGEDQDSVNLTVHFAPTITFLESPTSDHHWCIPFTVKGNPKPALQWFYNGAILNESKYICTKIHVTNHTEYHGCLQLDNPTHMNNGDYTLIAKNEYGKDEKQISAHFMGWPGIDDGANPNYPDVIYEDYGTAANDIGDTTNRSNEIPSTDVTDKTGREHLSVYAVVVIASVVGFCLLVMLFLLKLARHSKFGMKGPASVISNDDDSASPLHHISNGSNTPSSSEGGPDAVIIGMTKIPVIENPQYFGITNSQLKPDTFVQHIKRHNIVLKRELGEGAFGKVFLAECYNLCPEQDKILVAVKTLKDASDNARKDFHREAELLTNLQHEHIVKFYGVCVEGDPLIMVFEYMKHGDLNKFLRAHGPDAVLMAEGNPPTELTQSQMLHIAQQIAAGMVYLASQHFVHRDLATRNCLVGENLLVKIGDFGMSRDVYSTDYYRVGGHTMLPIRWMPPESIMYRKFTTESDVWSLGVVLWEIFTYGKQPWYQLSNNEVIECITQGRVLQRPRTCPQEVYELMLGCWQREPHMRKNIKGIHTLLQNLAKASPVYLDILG

Turning to `O=C(O)c1ccc2c3c1cccc3c(=O)n1c3ccccc3nc21`, the residual activity in [1] is 105%; in [2] it was 94%; in assay [3], 80%; in assay [4], 93%; in assay [5] it was 123%; in [6], 102%. Also, the residual activity in assay [7] is 93%; in assay [8], 97%; in assay [9], 104%; in [10] it was 97%; in assay [11] it was 106%; in assay [12], 79%. The residual activity in [13] is 108%; in [14], 99%; in assay [15], 82%; in assay [16] it was 106%; in [17], 99%; in assay [18], 78%. Further, the residual activity in [19] was 19%; in assay [20], 86%.

With `Nc1n[nH]c2nnc(-c3c(-c4ccccc4)nn4ccccc34)cc12`, the residual activity came out at 86% in assay [2]; 107% in assay [3]; 97% in assay [4]; 91% in [5]; 86% in [6]; 83% in assay [7]. Also, the residual activity in assay [8] stood at 87%; in [9], 89%; in assay [10] it was 82%; in [11] it was 87%; in assay [12], 90%; in assay [13] it was 86%. Also, the residual activity in assay [14] is 82%; in assay [15], 50%; in assay [16] it was 94%; in assay [17], 72%; in [18], 68%; in assay [19] it was 24%. In addition, the residual activity in [20] stood at 94%.

With `Cn1nc2c3c(cccc31)C(=O)c1ccccc1-2`, the residual activity came out at 75% in assay [1]; 81% in assay [2]; 48% in [3]; 55% in [4]; 95% in assay [5]; 84% in assay [6]. In addition, the residual activity was determined as 74% in [7]; 91% in assay [8]; 95% in assay [9]; 100% in assay [11]; 79% in assay [12]; 76% in assay [13]. For the same compound, the residual activity in [14] was determined as 90%; in [15] it was 69%; in assay [16], 104%; in [17], 79%; in assay [18] it was 46%; in [19] it was 9%.

The record behind these values is ChEMBL document CHEMBL2218924, “A broad activity screen in support of a chemogenomic map for kinase signalling research and drug discovery” (Biochem J, 2013).
